Inconclusive results are not listed. The source made the active and inactive calls. Unless noted, the call rests on the fitted dose curve.
Experiments:
[1] = Nuclear factor erythroid 2-related factor 2/antioxidant responsive element (Nrf2/ARE) small molecule agonists: qHTS cell viability counter screen in human keratinocytes (AID 1919968; active means well fitted curve in the direction sought with a large enough effect in the repeat runs; an effect the other way counts as inactive or inconclusive; further: nearly all actives have a fitted effect of over 55% in size; further: potency means the concentration at half of the fitted maximal effect)
Procedure, shortened: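 Cytotoxicity was multiplexed with the Nrf2/ARE luciferase assay in the same wells. Stably transfected HaCaT keratinocytes were treated with test compounds for 23 h at 37 C. Cell viability was then measured by CellTiter-Fluor fluorescence.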

[2] = biological target: Gonadotropin-releasing hormone receptor (Homo sapiens) (UniProt P30968); assay: Human gonadotropin-releasing hormone receptor (GnRHR) small molecule agonists, calcium flux assay in GnRHR-HEK293 cells (AID 1920063); further: nearly all actives have a fitted effect of over 35% in size
Procedure, shortened: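 Agonist activity was measured as intracellular calcium flux in HEK293 cells engineered to stably express human GnRHR. After dye loading for 1 hour at 37 C, compounds in DMSO were added and fluorescence was followed for 3 minutes.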

[3] = biological target: KiSS-1 receptor (Homo sapiens) (UniProt Q969F8); assay: Human kisspeptin (KISS1R) small molecule agonists, calcium flux assay in KISS1R-HEK293 cells (AID 1920064; active means well fitted curve in the direction sought with a large enough effect in the repeat runs; an effect the other way counts as inactive or inconclusive; further: potency means the concentration at half of the fitted maximal effect)
Procedure, shortened: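 Agonist activity is monitored as intracellular calcium rise in engineered HEK293 cells carrying human KISS1R. Cells are dye-loaded for 1 h at 37 C before compound addition, and fluorescence is recorded for 3 min.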

[4] = G protein-coupled receptor (GPCR) small molecule agonists, calcium flux assay: HEK293 wild type cell line counter screen (AID 1920065)
Procedure, shortened: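 Seed cells, incubate 18 h (37 C, 5% CO2); add calcium dye, 1 h at 37 C; pin-transfer compounds, ATP control or DMSO; read fluorescence 480/540 nm each second for 3 min.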

[5] = p53 small molecule agonists, cell-based qHTS assay with human liver microsomes: qHTS cell viability counter screen (AID 1963579); further: nearly all actives have a fitted effect of over 45% in size
Procedure, shortened: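 Luminescent CellTiter-Glo read-out, 30 min at room temperature, gauged cytotoxicity in p53RE-bla cells exposed 16 h at 37 C to DMSO-dissolved compounds with metabolic activation by human liver microsomes and NADPH, each 0.5 mg/mL final.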

[6] = p53 small molecule agonists, cell-based qHTS assay with rat liver microsomes: qHTS cell viability counter screen (AID 1963580); further: nearly all actives have a fitted effect of over 45% in size
Procedure, shortened: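 Rat liver microsome (0.5 mg/mL final) and NADPH (0.5 mg/mL final) co-incubation with compounds for 16 h at 37 C on HCT-116 p53RE-bla cells; cytotoxicity taken from intracellular ATP luminescence.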

[7] = p53 small molecule agonists, cell-based qHTS assay: qHTS cell viability counter screen (AID 1963581); further: nearly all actives have a fitted effect of over 45% in size
Procedure, shortened: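 Viability was counter-screened in parallel with the p53 agonist reporter by measuring intracellular ATP luminescence in the same HCT-116 p53RE-bla wells after 16 h compound treatment at 37 C.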

[8] = biological target: 5-hydroxytryptamine receptor 2A (Homo sapiens) (UniProt P28223); assay: 5-hydroxytryptamine receptor 2A (HTR2A) small molecule antagonists, cell-based qHTS assay (AID 1963586); further: nearly all actives have a fitted effect of over 45% in size
Procedure, shortened: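 CHO cells stably expressing human HTR2A were plated for 18 h at 37 C, then loaded with calcium dye for 1 h. Compounds were preincubated 5 min at room temperature before DOI (4 nM solution) was added. Kinetic fluorescence was read for 3 min.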

[9] = biological target: 5-hydroxytryptamine receptor 2A (Homo sapiens) (UniProt P28223); assay: 5-hydroxytryptamine receptor 2A (HTR2A) small molecule agonists, cell-based qHTS assay (AID 1963587); further: nearly all actives have a fitted effect of over 30% in size
Procedure, shortened: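 Kinetic calcium-flux fluorescence (2 min, 1 sec intervals) after compound addition in agonist mode. HTR2A-CHO cells were cultured 18 h, then dye-loaded 1 h at 37 C.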

[10] = biological target: Muscarinic acetylcholine receptor M1 (Homo sapiens) (UniProt P11229); assay: Cholinergic receptor muscarinic 1 (CHRM1) small molecule antagonists, cell-based qHTS assay (AID 1963588); further: nearly all actives have a fitted effect of over 40% in size
Procedure, shortened: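 Compounds were tested at 15 concentrations in three independent runs. Dye-loaded CHRM1-CHO cells were exposed 5 min at room temperature before stimulation by acetylcholine added at 50nM. Intracellular calcium was read kinetically on FDSS for 3 min.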

[11] = biological target: Muscarinic acetylcholine receptor M1 (Homo sapiens) (UniProt P11229); assay: Cholinergic receptor muscarinic 1 (CHRM1) small molecule agonists, cell-based qHTS assay (AID 1963589); further: nearly all actives have a fitted effect of over 35% in size
Procedure, shortened: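 Cells were plated and incubated 18 h at 37 C/5% CO2, loaded with calcium dye for 1 h at 37 C, then treated with compounds in DMSO. Fluorescence was recorded kinetically at 1 sec intervals.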

[12] = cAMP Responsive Elements (CRE) small molecule agonists, cell-based qHTS assay (AID 1963590)
Procedure, shortened: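 Cells carrying a CRE-driven beta-lactamase reporter (HEK 293T) are seeded, incubated overnight (18 h), and treated with test compounds for 3 h at 37 C; reporter activity is then detected with a FRET substrate after 2 h at room temperature.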

[13] = cAMP Responsive Elements (CRE) small molecule antagonists, cell-based qHTS assay (AID 1963591; active means well fitted inhibition curve with a large enough effect in the signal ratio in the repeat runs, not every such curve was filed as active; the % refers to the signal ratio)
Procedure, shortened: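 Cells (CRE-bla HEK 293T, DMEM with 10% dialyzed FBS and 25 mM HEPES) are seeded and incubated 18 h. Compounds are added with NKH477 agonist at 0.25 uM final for 3 h, then FRET substrate for 2 h.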

[14] = biological target: Beta-2 adrenergic receptor (Homo sapiens) (UniProt P07550); assay: Adrenergic beta2 receptor (ADRB2) small molecule antagonists, cell-based qHTS assay (AID 1963592); further: series mostly up to about 92 µM; nearly all actives have a fitted effect of over 50% in size
Procedure, shortened: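 Assay format: CHO-ADRB2 cells, 18-20hr seeding at 37C/5% CO2, then compound plus 1nM isoproterenol agonist mix for 0.5hr RT. Homogeneous time-resolved fluorescence cAMP detection after 1hr, expressed as 665/615 nm ratio.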

[15] = biological target: D(2) dopamine receptor (Homo sapiens) (UniProt P14416); assay: Dopamine D2 receptor (DRD2) small molecule agonists, cell-based qHTS assay (AID 1963594); further: nearly all actives have a fitted effect of over 35% in size
Procedure, shortened: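 cAMP accumulation in DRD2-HEK293 cells measured by HTRF after 1 h detection; compounds added 10 min before NKH477 (200nM […]) forskolin-analogue stimulation, 30 min at room temperature, with Ro20-1724 present at 0.1 mM final.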

[16] = biological target: D(2) dopamine receptor (Homo sapiens) (UniProt P14416); assay: Dopamine D2 receptor (DRD2) small molecule antagonists, cell-based qHTS assay (AID 1963595; active means well fitted inhibition curve with a large enough effect in the signal ratio in the repeat runs, with a control signal flat; the % refers to the signal ratio)
Procedure, shortened: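 HEK293 cells stably expressing DRD2, preincubated with 0.1 mM Ro20-1724 and compounds 10 min, were stimulated with 200 nM NKH477 plus 12 nM quinpirole for 30 min at room temperature; cAMP measured by HTRF (665/620 nm).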

[17] = p53 small molecule agonists, cell-based qHTS assay with human liver microsomes (AID 1963577);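 further: p53 response element beta-lactamase reporter cells with liver microsomes plus NADPH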
Procedure, shortened: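 p53RE-bla cells; 5 h settle, 37 C/5% CO2; cpd + HLM 0.5 mg/mL + NADPH 0.5 mg/mL (final); 16 h 37 C; LiveBLAzer 2 h RT dark; fluorescence readout.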

[18] = p53 small molecule agonists, cell-based qHTS assay with rat liver microsomes (AID 1963578)
Procedure, shortened: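 Rat liver microsome activation: microsomes 0.5 mg/mL, NADPH 0.5 mg/mL final; p53RE-bla cells, 16 h 37 C; LiveBLAzer readout, 2 h RT dark.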

[19] = biological target: Beta-2 adrenergic receptor (Homo sapiens) (UniProt P07550); assay: Adrenergic beta2 receptor (ADRB2) small molecule agonists, cell-based qHTS assay (AID 1963593);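 further: CHO cells stably overexpressing human ADRB2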
Procedure, shortened: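 CHO cells stably over-expressing ADRB2 were plated overnight at 37C, then dosed with compounds plus a stimulation mix containing 100uM IBMX and 25uM Ro-20-1724 for 0.5hr at room temperature. cAMP was measured by HTRF competition, 1hr.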

[20] = p53 small molecule agonists, cell-based qHTS assay (AID 1963582; active means well fitted activation curve with a large enough effect in the signal ratio in the repeat runs, not every such curve was filed as active; the % refers to the signal ratio)
Procedure, shortened: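 Cells carrying a p53-responsive bla reporter are treated with test compounds for 16 h at 37 C; beta-lactamase activity is then detected with LiveBLAzer B/G FRET substrate after 2 h at room temperature.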
On the % scale 0 is the no-effect control and ±100 the full control effect.

Sequence of KiSS-1 receptor (Homo sapiens) (Q969F8 whole entry, looked up): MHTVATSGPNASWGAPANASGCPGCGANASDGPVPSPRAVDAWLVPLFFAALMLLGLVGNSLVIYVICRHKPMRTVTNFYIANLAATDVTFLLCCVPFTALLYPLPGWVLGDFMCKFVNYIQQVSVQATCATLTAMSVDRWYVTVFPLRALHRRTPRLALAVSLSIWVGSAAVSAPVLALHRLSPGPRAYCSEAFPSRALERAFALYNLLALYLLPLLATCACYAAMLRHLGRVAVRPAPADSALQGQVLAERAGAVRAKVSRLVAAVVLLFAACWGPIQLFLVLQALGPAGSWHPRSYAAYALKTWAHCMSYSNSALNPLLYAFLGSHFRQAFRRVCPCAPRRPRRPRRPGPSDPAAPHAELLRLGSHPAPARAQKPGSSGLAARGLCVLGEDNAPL
Sequence of Gonadotropin-releasing hormone receptor (Homo sapiens) (P30968 whole entry, looked up): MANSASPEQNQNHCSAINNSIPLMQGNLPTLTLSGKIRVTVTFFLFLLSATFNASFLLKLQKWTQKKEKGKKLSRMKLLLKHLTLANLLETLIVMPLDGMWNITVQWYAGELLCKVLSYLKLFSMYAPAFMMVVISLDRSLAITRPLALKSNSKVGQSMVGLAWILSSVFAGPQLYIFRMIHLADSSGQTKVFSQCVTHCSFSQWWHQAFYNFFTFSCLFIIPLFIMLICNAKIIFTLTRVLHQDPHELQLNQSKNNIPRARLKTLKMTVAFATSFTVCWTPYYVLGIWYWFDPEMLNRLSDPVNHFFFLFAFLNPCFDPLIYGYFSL
Sequence of 5-hydroxytryptamine receptor 2A (Homo sapiens) (P28223 whole entry, looked up): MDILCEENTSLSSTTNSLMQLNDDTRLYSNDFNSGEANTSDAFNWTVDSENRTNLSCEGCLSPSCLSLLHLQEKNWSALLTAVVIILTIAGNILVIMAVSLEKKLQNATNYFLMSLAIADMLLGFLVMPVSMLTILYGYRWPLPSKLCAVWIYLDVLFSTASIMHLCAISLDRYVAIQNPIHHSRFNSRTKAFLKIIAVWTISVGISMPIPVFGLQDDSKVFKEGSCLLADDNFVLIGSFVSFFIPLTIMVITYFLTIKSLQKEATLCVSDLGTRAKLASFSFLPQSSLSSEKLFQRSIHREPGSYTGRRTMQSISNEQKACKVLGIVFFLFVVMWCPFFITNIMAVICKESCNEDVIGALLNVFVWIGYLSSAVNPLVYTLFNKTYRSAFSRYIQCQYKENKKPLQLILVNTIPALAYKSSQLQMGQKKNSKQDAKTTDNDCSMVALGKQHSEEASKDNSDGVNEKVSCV
Sequence of Beta-2 adrenergic receptor (Homo sapiens) (P07550 whole entry, looked up): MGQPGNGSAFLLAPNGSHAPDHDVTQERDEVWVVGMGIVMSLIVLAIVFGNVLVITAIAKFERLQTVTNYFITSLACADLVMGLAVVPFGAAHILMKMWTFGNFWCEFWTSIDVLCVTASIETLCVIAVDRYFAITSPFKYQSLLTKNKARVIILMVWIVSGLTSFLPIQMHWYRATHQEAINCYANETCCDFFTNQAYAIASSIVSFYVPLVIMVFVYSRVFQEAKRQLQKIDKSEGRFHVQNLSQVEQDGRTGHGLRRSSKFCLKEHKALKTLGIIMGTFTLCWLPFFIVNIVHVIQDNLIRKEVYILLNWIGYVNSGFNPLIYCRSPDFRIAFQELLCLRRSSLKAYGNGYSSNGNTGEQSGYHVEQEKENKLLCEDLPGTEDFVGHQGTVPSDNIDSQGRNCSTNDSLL
Sequence of D(2) dopamine receptor (Homo sapiens) (P14416 whole entry, looked up): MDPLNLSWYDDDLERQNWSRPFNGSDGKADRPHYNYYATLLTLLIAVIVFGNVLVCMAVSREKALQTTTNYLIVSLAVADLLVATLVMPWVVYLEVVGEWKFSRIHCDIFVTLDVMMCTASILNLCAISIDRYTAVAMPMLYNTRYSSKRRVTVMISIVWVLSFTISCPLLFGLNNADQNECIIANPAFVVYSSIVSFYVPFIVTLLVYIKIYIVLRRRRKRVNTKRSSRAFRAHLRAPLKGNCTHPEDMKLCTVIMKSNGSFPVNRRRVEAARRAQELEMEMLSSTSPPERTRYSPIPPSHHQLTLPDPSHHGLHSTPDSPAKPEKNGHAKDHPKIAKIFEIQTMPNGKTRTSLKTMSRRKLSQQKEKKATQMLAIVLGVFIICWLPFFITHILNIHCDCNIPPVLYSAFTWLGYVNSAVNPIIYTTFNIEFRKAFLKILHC
Sequence of Muscarinic acetylcholine receptor M1 (Homo sapiens) (P11229 whole entry, looked up): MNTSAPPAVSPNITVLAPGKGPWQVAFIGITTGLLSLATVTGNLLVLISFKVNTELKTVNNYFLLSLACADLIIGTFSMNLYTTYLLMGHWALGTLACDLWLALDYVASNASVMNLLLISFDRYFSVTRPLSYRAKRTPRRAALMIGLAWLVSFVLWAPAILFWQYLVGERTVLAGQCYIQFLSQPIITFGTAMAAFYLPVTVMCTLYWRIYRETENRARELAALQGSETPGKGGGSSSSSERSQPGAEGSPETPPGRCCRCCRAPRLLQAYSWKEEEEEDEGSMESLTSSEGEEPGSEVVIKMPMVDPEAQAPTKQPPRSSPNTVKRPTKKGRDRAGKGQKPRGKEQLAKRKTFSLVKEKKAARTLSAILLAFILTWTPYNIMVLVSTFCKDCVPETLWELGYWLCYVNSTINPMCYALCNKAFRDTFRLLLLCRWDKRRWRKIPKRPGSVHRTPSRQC

CC(=O)[O-].CC(=O)[O-].CC(=O)[O-].[Sb+3]
inactive: activity change, negative = cytotoxicity [1] 0.851% [at 3.27 µM] | activity change [2] 0.655% [at 2.04 µM, active compounds read high] | activation [3] 14% [at 2.72 µM] | activation [4] -0.454% [at 2.04 µM] | activity change, negative = cytotoxicity [5] 0.868% [at 2.33 µM] | activity change, negative = cytotoxicity [6] -3.59% [at 2.33 µM] | activity change, negative = cytotoxicity [7] 11.8% [at 2.33 µM] | activity, negative = inhibition [8] 0.713% [at 2.12 µM] | activation [9] -0.125% [at 2.65 µM] | activity, negative = inhibition [10] 9.52% [at 2.17 µM] | activation [11] -0.154% [at 2.72 µM] | activation [12] -0.0591% [at 3.27 µM] | activity change, negative = inhibition [13] -4.85% [at 3.27 µM] | activity change, negative = inhibition [14] -10.7% [at 3.27 µM] | activation [15] 0.942% [at 3.27 µM] | activity change, negative = inhibition [16] -1.4% [at 3.28 µM]

CCCCCCC[CH2][Sn]([Cl])([Cl])[CH2]CCCCCCC
active: Potency [1] 30.6 µM | Potency [3] 48.9 µM
inactive: Potency [2] | Potency [4] | Potency [17] | Potency [5] | Potency [6] | Potency [7] | Potency [8] | Potency [9] | Potency [10] | Potency [11] | Potency [12] | Potency [14] | Potency [15] | Potency [16]

Clc1ccc(CO/N=C(\Cn2ccnc2)c2ccc(Cl)cc2Cl)c(Cl)c1
inactive: Potency [2] | Potency [3] | Potency [4] | Potency [18] | Potency [5] | Potency [6] | Potency [12] | Potency [19] | Potency [15]
active: Potency [1] 23.7 µM

c1cc[n+]2c(c1)-c1cccc[n+]1CC2
inactive: Potency [1] | Potency [2] | Potency [3] | Potency [4] | Potency [18] | Potency [6] | Potency [8] | Potency [9] | Potency [10] | Potency [11] | Potency [13] | Potency [14] | Potency [19] | Potency [15] | Potency [16]

CCOP(=S)(OCC)OC(Cl)C(Cl)(Cl)Cl (configuration not stated)
inactive: Potency [1] | Potency [2] | Potency [3] | Potency [4] | Potency [5] | Potency [6] | Potency [7] | Potency [20] | Potency [8] | Potency [10] | Potency [11] | Potency [12] | Potency [13] | Potency [14] | Potency [15] | Potency [16]

Cc1ncsc1CCCl
inactive: Potency [1] | Potency [2] | Potency [3] | Potency [4] | Potency [5] | Potency [6] | Potency [7] | Potency [8] | Potency [9] | Potency [10] | Potency [11] | Potency [12] | Potency [13] | Potency [19] | Potency [15] | Potency [16]

NC(=S)C(N)=S
inactive: Potency [1] | Potency [2] | Potency [3] | Potency [4] | Potency [5] | Potency [6] | Potency [7] | Potency [20] | Potency [10] | Potency [11] | Potency [12] | Potency [13] | Potency [14] | Potency [15] | Potency [16]

CN
inactive: Potency [1] | Potency [2] | Potency [3] | Potency [4] | Potency [5] | Potency [6] | Potency [7] | Potency [20] | Potency [8] | Potency [9] | Potency [11] | Potency [12] | Potency [13] | Potency [14] | Potency [15] | Potency [16]

C[C@]12Cc3cn[nH]c3C[C@@H]1CC[C@@H]1[C@@H]2CC[C@@]2(C)[C@H]1CC[C@]2(C)O
active: Potency [1] 29.8 µM
inactive: Potency [2] | Potency [3] | Potency [4] | Potency [18] | Potency [5] | Potency [6] | Potency [7] | Potency [20] | Potency [14] | Potency [15] | Potency [16]
